Measured values reported in PubChem BioAssay AID1047 (SRMLSC, 2008).
In all, about 1,500 compounds went through this assay and about 1,400 (93%) were called active. No rule for the calls is given here. The set was probably picked from earlier hits. A selection follows. Measured potencies and affinities stand elsewhere.

test: growth suppression of PTEN-null colon cells, dose response, cell-based, HCT116 PTEN knockout (AID 1047); conditions: CellTiter-Glo, 60 h; series mostly up to 30 µM; viability: at the top concentration

| Structure (SMILES) | viability |
| --- | --- |
| Cc1sc2c(=O)n3c(nc2c1C(=O)NCCCN1CCOCC1)CCCCC3 | 83.3% (inactive) |
| CC(=O)ON1C(C)(C)CC(OC(=O)c2ccccc2)CC1(C)C | 91.2% (inactive) |
| O=C(COC(=O)c1cccnc1Nc1cccc(C(F)(F)F)c1)NCc1ccc2c(c1)OCO2 | 100% (inactive) |
| CC(C)c1cc(=O)oc2c3c4c(cc12)CCCN4CCC3 | 88.1% (inactive) |
| CNC(=S)N/N=C(\C)c1ccc(N2CCOCC2)cc1 | 95.4% (inactive) |
| O=S(=O)(NCCc1csc(-c2cccnc2)n1)c1ccc2c(c1)OCCO2 | 100% (inactive) |
| COc1ccc(CCn2c(N)c(C(=O)NCc3ccco3)c3nc4ccccc4nc32)cc1OC | 82.2% (inactive) |
| C=CCNc1nnc(SC2CC(=O)N(c3ccc(OC)cc3)C2=O)s1 (centres undefined) | 99.3% (inactive) |
| OCCn1c(C(F)(F)F)nc2ccccc21 | 104% (inactive) |
| O=C(Nc1ccccc1Cl)NC1(C(=O)N2CCCC2)CCCCC1 | 106% (inactive) |
| O=C(N/N=C/c1ccc(O)c(O)c1O)/C(=C/c1ccc([N+](=O)[O-])cc1)NC(=O)c1ccccc1 | 81.5% (inactive) |
| Cc1ccccc1NC(=O)c1ccc2c(c1)OCCO2 | 91.1% (inactive) |
| O=C(NNc1nc2cc3c(cc2s1)OCO3)c1cccc(F)c1 | 92.5% (inactive) |
| COc1cccc(OCC(=O)NN=C2c3ccccc3-c3ccccc32)c1 | 105% (inactive) |
| COc1ccc(C(=O)OC2CCN(c3ncc(C(F)(F)F)cc3Cl)CC2)cc1 | 97.8% (inactive) |
| O=C1[C@H]2[C@H]3[C@H](O)[C@H](O)C/C(=N\OC[C@@H](O)COCc4ccco4)[C@@H]3CC[C@H]2C(=O)N1c1ccc(F)cc1F | 107% (inactive) |
| COC(=O)COc1ccc(S(=O)(=O)NCc2ccncc2)cc1 | 111% (inactive) |
| c1ccc2c(c1)CCCC2C1=NCCN1 (centres undefined) | 94.9% (inactive) |
| CC(C[N+](C)(C)C)OC(N)=O (centres undefined) | 102% (inactive) |
| CCOc1c(OC)ccc2c3c(c(=O)oc12)CCCC3 | 95.5% (inactive) |

| Structure (SMILES) | viability |
| --- | --- |
| OC1C2CN3CCN(C2)CC1(Cc1ccccc1)C3 (centres undefined) | 88.9% (inactive) |
| Cc1cc(NC(=O)c2sc(Nc3cccc(C(F)(F)F)c3)nc2N)no1 | 86.6% (inactive) |
| CCC(C)C1C(C#N)=C(N)Oc2n[nH]c(C)c21 (centres undefined) | 80.5% (inactive) |
| Cc1[nH]nc2c1C(c1ccsc1C)C(C#N)=C(N)O2 (centres undefined) | 89.2% (inactive) |
| CCOC(=O)N1CCN(C(=O)c2nn(-c3ccc(C)cc3)c(=O)c3c2c2ccccc2n3C)CC1 | 89.2% (inactive) |
| COc1ccc(C(=O)OCC(=O)c2cc(OC)ccc2OC)c(OC)c1 | 89.9% (inactive) |
| CCOc1ccc(N(CC(=O)NC2CCCCCC2)S(=O)(=O)c2c(C)noc2C)cc1 | 96.9% (inactive) |
| CCCCCn1c(Sc2ccccc2)nc2c1c(=O)[nH]c(=O)n2C | 81.8% (inactive) |
| CCN(CCNC(=O)Nc1ccc(Cl)cc1)c1ccccc1 | 99.6% (inactive) |
| O=C(c1nnc(Cc2ccc(Cl)cc2)o1)N1CCc2ccccc2C1 | 98.8% (inactive) |
| CN(C)S(=O)(=O)c1cccc(NC(=O)COC(=O)c2cccc(S(=O)(=O)N3CCc4ccccc4C3)c2)c1 | 96.8% (inactive) |
| CCOC(=O)c1[nH]c2ccc(OC)cc2c1NC(=S)N1CCN(c2ccccc2)CC1 | 88.3% (inactive) |
| Cc1cc(C)n(C(=O)CNc2ccc(C)c(C)c2)n1 | 92.2% (inactive) |
| O=C(NCc1ccco1)C1CCN(S(=O)(=O)Cc2ccccc2)CC1 | 98.2% (inactive) |
| COc1ccc(Nc2oc(COc3ccc(Cl)cc3)nc2C#N)cc1 | 90.4% (inactive) |
| COc1ccc(-c2cc(C(F)F)n3ncc(C(=O)n4ccnc4C)c3n2)cc1 | 89.9% (inactive) |
| COC(=O)C1=C(C)N(c2ccc(F)c(Cl)c2)C(=O)C1 | 82.7% (inactive) |
| COc1cc(SC#N)ccc1N=Cc1c(C)[nH]n(-c2cccc3ccccc23)c1=O | 82.9% (inactive) |
| COc1ccccc1CN=Cc1[nH]c2ccc(Br)c(Cl)c2c1O | 89.1% (inactive) |
| CCOC(=O)c1c(C2COc3ccccc3O2)csc1NC(=O)c1ccccc1 (centres undefined) | 84.2% (inactive) |

| Structure (SMILES) | viability |
| --- | --- |
| O=C(CSc1ncnc2c1nnn2-c1ccc(F)cc1)NCC1CCCO1 (centres undefined) | 86.8% (inactive) |
| COC(=O)Nc1nc2c(s1)CCCC2 | 96.2% (inactive) |
| Cc1cc(C)c2c(=O)n(CC(=O)NCCCN3CCOCC3)sc2n1 | 90.3% (inactive) |
| CN1/C(=C\C(=S)NC(=O)c2ccc([N+](=O)[O-])cc2)C(C)(C)c2ccccc21 | 87.3% (inactive) |
| COc1ccc(NC(=O)CCCn2c(=O)c3sccc3n(Cc3ccccc3)c2=O)cc1 | 94% (inactive) |
| COC(=O)C1=C(C)N(Cc2ccco2)C(=O)N[C@@H]1c1cccc(C(F)(F)F)c1 | 84.9% (inactive) |
| CC(C)(C)c1ccc(CNc2ccc([N+](=O)[O-])cn2)cc1 | 95% (inactive) |
| Cc1cc(Nc2ccccc2)nn1C(=O)c1ccccc1 | 91.5% (inactive) |
| COc1ccc(C(=O)CCN2CCCCCC2)cc1 | 85.5% (inactive) |
| O=C(NCCOc1ccccc1)C(c1ccccc1)c1ccccc1 | 98.4% (inactive) |
| CCCCNS(=O)(=O)c1ccc2nc(-c3cccnc3)cc(C(=O)NC3CC3)c2c1 | 89.9% (inactive) |
| CCN(CC)S(=O)(=O)c1ccc(-c2nnc(SCc3nnc(-c4ccccc4)o3)o2)cc1 | 90.7% (inactive) |
| C=C1C(O)C[C@H]2C(=C)CCC3[C@H](OC(=O)[C@]3(O)CO)[C@@H]12 (some centres undefined) | 97.3% (inactive) |
| O=S(=O)(c1cccc2ccccc12)N1CCSC1 | 99.6% (inactive) |
| COCCn1c(=NC(=O)CSCC(=O)Nc2cc(C)on2)sc2cc(C(=O)OC)ccc21 | 99.8% (inactive) |
| O=C(CCNc1cc(Cl)cc(Cl)c1)c1ccco1 | 92.8% (inactive) |
| c1ccc(-c2cc3n(c2)CCc2ccccc2-3)cc1 | 87.2% (inactive) |
| [N-]=[N+]=NC1C[C@H](n2ccc(=O)[nH]c2=O)O[C@@H]1CO (some centres undefined) | 102% (inactive) |
| O=C(Nc1cccc(C(F)(F)F)c1)NC1CCCCC1 | 83.1% (inactive) |
